Measured values published in PubChem BioAssay (NCI).
“And” between values parts separate entries of the source, which are not always exact repeats. Identical values can stand only once. The panel holds about 83,000 compounds, 20% with a hit somewhere; the sample as a whole holds those more often.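 Cell lines were cultured in 96-well plates, exposed to a single compound concentration, and assessed for percent growth 48 hours later.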 The source made the active and inactive calls. The calls were made as follows: active = growth percent below 10; inactive = the rest.

Experiments:
Assay in all cases: NCI-60 one-dose screen, 48 h (100 = growth as untreated, 0 = no growth, -100 = all killed)
Conditions in all cases: 10 µM unless noted
T-47D breast = tested on: T-47D breast
BT-549 breast = tested on: BT-549 breast
MDA-MB-435 melanoma = tested on: MDA-MB-435 melanoma
SW-620 colon = tested on: SW-620 colon
MCF7 breast = tested on: MCF7 breast
HCT-116 colon = tested on: HCT-116 colon
HCC-2998 colon = tested on: HCC-2998 colon
KM12 colon = tested on: KM12 colon

Compound | growth (T-47D breast) | growth (BT-549 breast) | growth (MDA-MB-435 melanoma) | growth (SW-620 colon) | growth (MCF7 breast) | growth (HCT-116 colon) | growth (HCC-2998 colon) | growth (KM12 colon)
O=[N+]([O-])c1ccc2[nH]c3nccc(NCc4cccc(Cl)c4)c3c2c1 | 67.4% (inactive) | 70% (inactive) | 77% (inactive) | 63.6% (inactive) | 82.4% (inactive) | 67.6% (inactive) | 114% (inactive) | 84.7% (inactive)
O=C(Cn1cc(CN2CCN(c3ccnc4cc(Cl)ccc34)CC2)nn1)Nc1cccc([N+](=O)[O-])c1 | 75% (inactive) | 85.6% (inactive) | 98.7% (inactive) | 95% (inactive) | 89.1% (inactive) | 101% (inactive) | 106% (inactive) | 85.4% (inactive)
Cc1c(C(C)(C)O)cn2ncnc(Oc3ccc(NC(=O)Nc4ccc(Cl)c(C(F)(F)F)c4)cc3)c12 | 21.8% (inactive) | 58% (inactive) | 37.4% (inactive) | 62% (inactive) | 25.2% (inactive) | 28.6% (inactive) | 85.7% (inactive) | 24.8% (inactive)
Cc1ccc(S(=O)(=O)OC[C@@]2(C)CC[C@]3(C)CC[C@]4(C)C(=C3C2)C=C[C@@H]2[C@@]3(C)CCCNC(C)(C)[C@@H]3CC[C@]24C)cc1 | -57.7% (active) | 83.6% (inactive) | -38.2% (active) | -85.8% (active) | -4.17% (active) | -91.4% (active) | -29% (active) | -75.8% (active)
CC1=C2[C@@H](CC1)[C@]1(C)O[C@@](C(C)C)(C[C@H]1OC(=O)CO)[C@H]2OC(=O)C1CC1c1ccccc1 (stereo not given in full) | 41.5% (inactive) | 88.8% (inactive) | 96.7% (inactive) | 84.6% (inactive) | 75.1% (inactive) | 89% (inactive) | 82.9% (inactive) | 73.9% (inactive)
COc1ccc(/C=N/C2=C(C#N)C(c3ccccc3)c3c(ccc4ccccc34)O2)cc1 (stereo not given) | 36.3% (inactive) | 35.7% (inactive) | -59.2% (active) | 29.4% (inactive) | 15.4% (inactive) | 24.8% (inactive) | 48.8% (inactive) | 29.1% (inactive)
COc1cc(CNC(=O)CCCC/C=C/C(C)C)ccc1OCc1cn(-c2ccc([N+](=O)[O-])cc2)nn1 | 64% (inactive) | 80.4% (inactive) | 99.7% (inactive) | 99.8% (inactive) | 83.4% (inactive) |  | 108% (inactive) | 90% (inactive)
COc1ccc(C/C(C)=C(/c2ccc(OCCN3CCCC3)cc2)c2ccc(OC(=O)NCc3ccccc3)cc2)cc1 | 51% (inactive) | 82.5% (inactive) | 73% (inactive) | 95.3% (inactive) | 30.7% (inactive) |  | 87.8% (inactive) | 90.7% (inactive)
CCCCCC#CC1OC23CCCCC2C(C#N)(C(=N)O3)C1(C#N)C#N (stereo not given) | 113% (inactive) | 89.9% (inactive) | 92.6% (inactive) | 95.5% (inactive) | 88.4% (inactive) |  | 102% (inactive) | 99.3% (inactive)
Cc1ccc(C(=O)N(CCCN)[C@@H](c2nc3cc(Cl)ccc3c(=O)n2Cc2ccccc2)C(C)C)cc1 | -41.7% (active) | 24.2% (inactive) | -89.9% (active) | -77.6% (active) | -61.2% (active) |  | -74.4% (active) | -45.8% (active)
COC1/C=C/OC2(C)Oc3c(C)c(O)c4c(O)c(c(C=NOC(c5ccccc5)c5ccccc5)c(O)c4c3C2=O)NC(=O)/C(C)=C/C=C/C(C)C(O)C(C)C(O)C(C)C(OC(C)=O)C1C (stereo not given) | -82.7% (active) | 32.7% (inactive) | 11.5% (inactive) | 18.3% (inactive) | 10.9% (inactive) |  | -38.8% (active) | 5.8% (active)
CCCCCCCCCCCCC[C@H](O)C[C@H](O)[C@H](C)N | 122% [1.25 µM] (inactive) | 107% [1.25 µM] (inactive) | 116% [1.25 µM] (inactive) | 99.9% [1.25 µM] (inactive) | 104% [1.25 µM] (inactive) |  | 26.7% [1.25 µM] (inactive) | 116% [1.25 µM] (inactive)
O=C(/C=C/c1ccc(Cl)s1)c1ccc(Cl)s1 | 88.8% (inactive) and 96.9% (inactive) | 103% (inactive) | 87.8% (inactive) | 99.7% (inactive) and 95.2% (inactive) | 59.3% (inactive) and 60.5% (inactive) |  | 98.8% (inactive) and 102% (inactive) | 89% (inactive) and 95.9% (inactive)
Fc1ccc(NC(c2ccc(F)cc2)C2CCN(CCCCc3ccccc3)CC2)cc1 (stereo not given) | 22.4% (inactive) | 61.1% (inactive) | 43.8% (inactive) | 12.7% (inactive) | 5.18% (active) |  | 16.3% (inactive) | 29.9% (inactive)
O=C(Nc1ncc(Cc2cccc(C(F)(F)F)c2)s1)c1ccc2c(c1)OCCO2 | 42.5% (inactive) | 35.8% (inactive) | 3.47% (active) | 37% (inactive) | 13.9% (inactive) |  | 20.3% (inactive) | 11.1% (inactive)
COc1ccc2c(c1)c(-c1nc(-c3c[nH]c4c(Cl)nccc34)cs1)cn2C | -4.46% (active) | 98.8% (inactive) | 98.3% (inactive) | 103% (inactive) | 8.44% (active) |  | 74.6% (inactive) | 30.8% (inactive)
Cn1c(=O)c2c(nc(Nc3cc(=O)[nH]c(=O)[nH]3)n2Cc2ccccc2)n(C)c1=O | 18.9% (inactive) | 98.2% (inactive) | -73% (active) | 19.3% (inactive) | 95.5% (inactive) |  | 107% (inactive) | 5.18% (active)
Cc1nc(Nc2ncc(C(=O)Nc3c(C)cccc3Cl)s2)cc(N2CCN(CCO)CC2)n1 | 40.8% (inactive) and -2.8% (active) | 55.3% (inactive) and 32.2% (inactive) | 62.6% (inactive) and 27.1% (inactive) | 103% (inactive) and 52.6% (inactive) | 66.1% (inactive) and 54.4% (inactive) |  | 110% (inactive) and 81% (inactive) | 81.3% (inactive) and 28.1% (inactive)
N#CC(Cc1cccc2ccccc12)c1cc2ccccc2[nH]1 (stereo not given) | 83.8% (inactive) | 90.1% (inactive) | 102% (inactive) | 89.3% (inactive) | 82.5% (inactive) |  | 99.2% (inactive) | 88% (inactive)
Cc1oc2c(Cc3ccc(NC(=O)c4ccc(Cl)cc4)cc3)ncnc2c1C(=O)NO | 96.8% (inactive) | 103% (inactive) | 92.5% (inactive) | 105% (inactive) | 91.1% (inactive) |  | 97.9% (inactive) | 95.9% (inactive)
CN1C(=O)/C(=C/c2ccc(C(=O)Nc3ncc(Cc4ccccc4Cl)s3)cc2)SC1=S | 63.4% (inactive) | 69.5% (inactive) | -18.5% (active) | 62% (inactive) | 61.8% (inactive) |  | 77.5% (inactive) | 46.1% (inactive)
COc1ccc(C(CC(=O)c2ccc3c(c2)OCO3)C(=O)O)cc1OC (stereo not given) | 104% (inactive) and 91.9% (inactive) | 115% (inactive) and 106% (inactive) | 108% (inactive) and 102% (inactive) | 100% (inactive) and 108% (inactive) | 100% (inactive) and 96.6% (inactive) |  | 104% (inactive) and 105% (inactive) | 110% (inactive) and 95.7% (inactive)
